Bioassay records deposited in PubChem by National Center for Advancing Translational Sciences (NCATS).
TRHR agonist: qHTS for Small Molecule Agonists and Allosteric Enhancers of Human TRH Receptor: Primary Screen for Agonists; hit rate 0.18% among 360,000; AID 493084, 2011; activation, % at 2 µM; TRHR cells, calcium flux fluo-8, FDSS agonist mode; in the data active means activation above about 30%; further: 0% is about no effect
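TRHR-expressing cells loaded with fluo-8 calcium dye; 23 nL library compound pin-transferred, kinetic FDSS fluorescence (Ex 480/Em 530) recorded about 180 s for agonist-induced calcium release, before a 10 nM TRH EC20 addition for potentiator mode.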
GLP-1R inv ag: qHTS of GLP-1 Receptor Inverse Agonists (Inhibition Mode); Glucagon-like peptide 1 receptor (Homo sapiens), P43220; HEK293 GLP-1R CRE-luciferase, luminescence, 24 h; GLP-1R form is constitutively active; Potency, µM (doses to about 38.3 µM), inactives show top-dose activity change, negative = inhibition, actives largely listed as inhibitors; hit rate 1.6% among 410,000; AID 624417, 2012; further: potency means the concentration at half of the fitted maximal effect; on the % scale 0 is the no-effect control and ±100 the full control effect; nearly all actives have a fitted effect of over 55% in size
Target sequence (P43220 whole entry, looked up): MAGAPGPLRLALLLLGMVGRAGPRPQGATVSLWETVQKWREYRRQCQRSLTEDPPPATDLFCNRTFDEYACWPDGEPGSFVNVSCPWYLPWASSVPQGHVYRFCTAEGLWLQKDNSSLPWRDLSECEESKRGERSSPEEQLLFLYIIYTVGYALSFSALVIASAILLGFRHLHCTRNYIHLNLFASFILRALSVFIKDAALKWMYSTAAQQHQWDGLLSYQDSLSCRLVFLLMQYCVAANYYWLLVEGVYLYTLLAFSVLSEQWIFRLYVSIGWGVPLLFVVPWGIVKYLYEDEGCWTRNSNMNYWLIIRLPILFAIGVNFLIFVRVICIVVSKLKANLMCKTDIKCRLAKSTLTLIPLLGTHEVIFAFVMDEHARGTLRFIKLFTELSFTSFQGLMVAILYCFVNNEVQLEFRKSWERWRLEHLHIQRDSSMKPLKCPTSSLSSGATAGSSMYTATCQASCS
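Stable HEK293 clone (constitutively active GLP-1R + cAMP-response luciferase); 200 cells/uL plated, 12 h pre-culture, compound 24 hr, 37 deg C/5% CO2; detection reagent 12 min RT; luminescence.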
GLP1R cytotox: qHTS of GLP-1 Receptor Inverse Agonists: Cytotox Screen; HEK293 cAMP-luciferase reporter cells, luminescence, 24 h; Potency, µM (titrated, usually from 38.3 µM), inactives show at the top dose activity change, negative = inhibition, hits mostly inhibitors; hit rate 0.13% among 410,000;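 further: loss of luciferase light is scored as toxicity; potency means the concentration at half of the fitted maximal effect; on the % scale 0 is the no-effect control and ±100 the full control effect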
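Step one: seed cells (200 cells/uL, DMEM with 10% Nu serum, 1% pen-strep). Step two: 12-hour incubation at 37 deg C. Step three: pin 23 nL compound, incubate 24 hr. Step four: add luciferase reagent, read luminescence 12 min later.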
PTHR1 agonist: qHTS for PTHR1 Agonists: Primary Screen. AID 743266, 2014. Potency, µM (series often up to 115 µM), for inactives: top-dose activation, actives largely listed as activators. hit rate 0.075% among 410,000. Parathyroid hormone/parathyroid hormone-related peptide receptor (Homo sapiens), Q03431. HEK293 GP2 PTHR1 cells, GloSensor cAMP luminescence, 1 h; further: potency means the concentration at half of the fitted maximal effect; nearly all actives have a fitted effect of over 55% in size
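HEK-293-derived GP2 cells expressing PTHR1 and a GloSensor cAMP reporter, 3,000/well, plated overnight, given luciferin plus IBMX (each 0.5 mM as added) for 1 h at 37 °C, then compound for 1 h at 37 °C. Luminescence was read after 15 min at room temperature.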
TRHR enhancer: qHTS for Small Molecule Agonists and Allosteric Enhancers of Human TRH Receptor: Primary Screen for Enhancers. AID 493056, 2011. enhancement, % at 2 µM. Thyrotropin-releasing hormone receptor (Homo sapiens), P34981. TRHR cells, fluo-8 calcium fluorescence, EC20 TRH enhancement. hit rate 0.66% among 360,000; in the data active means enhancement above about 30%; further: 0% is about no effect
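TRHR-expressing cells loaded with fluo-8 calcium dye were read kinetically (ex 480/em 530) during compound addition, then stimulated with an EC20 of TRH (10 nM final). Enhancement of the Gq-mediated intracellular calcium response was scored.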
GLP1R ag: qHTS of GLP-1 Receptor Agonists | HEK293 GLP-1R CRE-luciferase, luminescence, 4-6 h; cells express a hypersensitive GLP-1R form | Potency, µM (highest dose often 45.6 µM), inactives show at the highest dose activation, most hits filed as activators | hit rate 0.007% among 380,000 | AID 624172, 2012; further: potency means the concentration at half of the fitted maximal effect; % of control where 0% means no effect
* marks the source's active call; other numbers are inactive results; i = inactive; ? = inconclusive; · = no result shown; [ ] = remark or other dose. Sampled rows, rich in hits. Any-hit rate of the full collection: about 2.4%. Unless noted, the call rests on the fitted dose curve; in most records, active means well fitted curve in the direction sought with a large enough effect; inconclusive means small, poorly fitted or top-dose-only effect, or another doubt; inactive means no such curve, though single readings can be large; an effect the other way counts as inactive or inconclusive.

SMILES	TRHR agonist	GLP-1R inv ag	GLP1R cytotox	PTHR1 agonist	TRHR enhancer	GLP1R ag
CCC(CO)Nc1ncnc2onc(-c3ccc(F)cc3)c12 (configuration not stated)	0	5%	-11%	i	40*	-3%
Cc1ccc(S(=O)(=O)N2CCCCC2)cc1NC(=O)CCCOc1ccccc1	1	5.6µM*	-6%	-9%	-12	8%
CC1(c2ccccc2)NC(=O)N(CCOc2ccccc2)C1=O (configuration not stated)	0	-19%	-6%	-11%	6	4%
CCOc1cccc(/C=N/NC(=S)Nc2cc(S(=O)(=O)N3CCOCC3)ccc2N2CCOCC2)c1O	-1	5µM*	-3%	-12%	9	1%
O=C(CCl)N(Cc1ccccc1)c1ccccc1	-1	?	?	-18%	-5	-2%
CN(C)C(CNC(=O)c1cc(S(=O)(=O)N(C)c2ccccc2)ccc1Cl)c1ccccc1 (configuration not stated)	0	10µM*	7%	-15%	-3	15%
CN1/C(=C\C=C(/C#N)C(=O)Nc2ccc(Cl)cc2)C(C)(C)c2ccccc21	46*	20%	28%	i	8	3%
CCCCN(CC)CCCNC(=O)C1CCN(c2nc3ccc(CC)cc3s2)CC1	5	?	?	-3%	-6	·
CN(c1ccccc1)S(=O)(=O)c1ccc(Cl)nc1	0	12%	-4%	i	-6	5%
O=C1NC[C@H](c2ccccc2)OC(=O)[C@H](Cc2ccc(F)cc2)C/C=C\C[C@H]1CC(=O)N(CCO)Cc1ccccc1	·	5.6µM*	-29%	i	·	-6%
Cc1cccc(C)c1N1C(=O)CC(N2CCSCC2)C1=O (configuration not stated)	2	9%	22%	12%	10	1%
Cc1ccccc1NC(=O)C(=O)NCC1CCCN1S(=O)(=O)c1cccs1 (configuration not stated)	0	-11%	0%	-5%	-2	16%
FC(F)(F)c1cccc(N2CCN(C(=S)NC3CCCC3)CC2)c1	1	7.9µM*	?	-22%[57.5 µM]	-6	-2%
O=C(COc1ccc(S(=O)(=O)N2CCOCC2)cc1)NC1CC1	1	6%	2%	-19%	20	2%
CS(=O)(=O)Nc1cccc(NC(=O)C2Cc3c(-c4ccccc4)ccnc3O2)c1 (configuration not stated)	·	0.89µM*	-21%	-1%	·	15%
COc1ccc(CCNC(=O)c2ccc3c(c2)N(Cc2ccccc2F)C(=O)c2ccccc2S3=O)cc1OC (configuration not stated)	0	-11%	1%	i	10	0%
CC(OC(=O)C(C)Oc1ccccc1)C(=O)Nc1ccc(S(=O)(=O)N2CCCCC2)cc1 (configuration not stated)	1	-5%	-8%	-24%	5	-2%
O=C(Nc1nc(-c2ccc(S(=O)(=O)N3CCCC3)cc2)cs1)C1COc2ccccc2O1 (configuration not stated)	1	-26%	-8%	-19%	-2	-40%
O=C(C1CCN(S(=O)(=O)c2ccccc2F)CC1)N1CCc2ccccc21	-1	-29%	7%	-45%	-10	-7%
